Laboratory results: PubChem BioAssay AID602346 (Broad Institute, 2012)
About 1,200 (0.35%) of roughly 340,000 compounds were called active. This excerpt belongs to a sample that is enriched for actives. A number with no mark means an inactive call. Rule as the data show it: active = inhibition above about 50% (passing the limit was not always enough); inconclusive = no clear call, values can overlap the other calls; inactive = below about 31%.

Experiment: blockers of Vif multimerization in cells – imaging, HEK293T, single point, primary screen (AID 602346)
Settings: Vif self-association by quenched fluorescence, 24 h, at 7.49 µM, stronger effect = higher value

Row | SMILES | inhibition
1 | CCOCCC(=O)Nc1ccc2c(c1)c(=O)n(C)n2-c1ccc2ccccc2c1 | 34.9%
2 | O=C(NCc1cccnc1)Nc1ccccc1F | 20.3%
3 | COc1cccc(-n2c(SCC(=O)c3c[nH]c4ccccc34)nc3ccccc3c2=O)c1 | -2.01%
4 | COc1cccc(CNC(=O)c2nnn(CC(=O)Nc3cc(C)ccc3C)c2N)c1 | 9.65%
5 | Cc1ccc(C(NC(=O)C2CCN(CCOc3ccc(Cl)cc3Cl)CC2)c2ccccn2)cc1 (stereo not drawn) | 4.63%
6 | COc1ccc(OC)c(NC(=O)C2(C)CCN2C(=O)Cc2ccccc2)c1 (stereo not drawn) | 2.75%
7 | O=C(NCc1cccc(Cl)c1)C1=CC=CN2CCS(=O)(=O)N=C12 | 52.6% (active)
8 | NS(=O)(=O)c1cccc(NC(=O)COC(=O)/C=C/c2ccco2)c1 | 40.9%
9 | C#CCN(C[C@@H]1[C@@H](OC(=O)NC2CC2)[C@@H](OC(=O)NC2CC2)Cn2c(=O)ccc(=O)n21)S(=O)(=O)c1ccc(C)cc1 | -0.284%
10 | CC(C)OC(=O)c1ccc(NCc2cc(O)ccc2O)cc1Cl | 55.2% (active)
11 | NC(c1ccccc1)c1csc(NC(=O)Nc2cccc(C(F)(F)F)c2)n1 (stereo not drawn) | 4.85%
12 | CN(C)C(=O)CCc1ccc2c3c([nH]c2c1)[C@]1(C)[C@@H](C(=O)N2CCCCC2)C[C@H](CC(=O)NCCC2=CCCCC2)C(=O)N1CC3 | 71.8% (active)
13 | CCOc1ccccc1NC(=O)Cn1nnc(C(=O)NCc2cccs2)c1N | 62.1% (active)
14 | N#Cc1c(N)n(CCOC(=O)c2ccc(Cl)cc2)c2nc3ccccc3nc12 | -17.3%
15 | COCOCCn1cc(CN2CCS(=O)(=O)N(Cc3ccc(-c4ccccc4)cc3)C(CC(C)C)C2=O)nn1 (stereo not drawn) | 15.8%
16 | Nc1ncnc2c1ncn2[C@@H]1O[C@H](C(=O)NCC(F)(F)F)[C@@H](O)[C@H]1O | 96.8% (active)
17 | CC(C)(C)NC(=O)COC(=O)c1cc(Br)ccc1Cl | -3.23%
18 | CCOC(=O)C1=CCC(c2ccc(F)cc2)N(S(=O)(=O)c2ccc(C)cc2)C1 (stereo not drawn) | 24.4%
19 | Cc1cccnc1C(NC(=O)C1CCN(Cc2ccc(Cl)c(Cl)c2)CC1)c1ccc(Cl)cc1 (stereo not drawn) | 11.5%
20 | Cc1cc2nc(-c3ccc(Cl)cc3)c(Cc3cccc(F)c3)n2c(C)c1Br | 16.2%
21 | Cc1ccc(NC(=O)Cn2sc3ccccc3c2=O)cc1 | 4.93%

Row | SMILES | inhibition
22 | CCOCC(=O)Nc1cc(OC)c(Cl)cc1OC | -3.02%
23 | O=C1[C@H]2[C@@H](c3ccc(C(F)(F)F)cc3)N[C@]3(CCCN(Cc4ccc(Cl)cc4)C3=O)[C@H]2C(=O)N1Cc1ccccc1 | 2.09%
24 | C[C@@H]1CN([C@H](C)CO)S(=O)(=O)c2ccc(C#C[C@@H](C)O)cc2O[C@@H]1CN(C)Cc1ccc(-c2ccccc2)cc1 | -0.002%
25 | COc1ccc(C2CC(c3ccc([N+](=O)[O-])cc3)=NN2C(C)=O)cc1 (stereo not drawn) | 1.95%
26 | O=C(COC(=O)c1ccccc1)Nc1cccc(S(=O)(=O)N2CCOCC2)c1 | 6.23%
27 | CCN(CC)CCN(C(=O)c1ccc2c(c1)CCCC2)c1nc2c(OC)cccc2s1 | -7.26%
28 | CN(C)CCNC(=O)c1cccc(-c2cnc3c(NC=O)cc(-c4cccc(C(F)(F)F)c4)cn23)c1 | 5.61%
29 | COc1ccccc1N1CCN(Cc2ccc(OC)c3ccccc23)CC1 | 112% (active)
30 | CC(=O)Nc1ccc(CNc2nc(NCCN(C)C)nc3cc(-c4ccccc4)sc23)cc1 | -16%
31 | C[C@H]([C@@H](O)[C@@H](O)[C@@H](C)C(C)(C)C)[C@H]1CC[C@H]2C3CC[C@H]4C[C@H](OS(=O)(=O)O)[C@@H](OS(=O)(=O)O)C[C@]4(C)[C@H]3CC[C@]12C (stereo partly drawn) | 9.95%
32 | O=C(Nc1ccc2oc(-c3ccccc3F)nc2c1)c1ccco1 | 4.71%
33 | CC(C)C[C@H]1CNC(=S)N1C[C@H]1CCCN1C[C@H](Cc1ccc(O)cc1)N1C[C@H](Cc2ccc(O)cc2)N(CC2CCCCC2)C1=S | 5.91%
34 | CC(=O)N(CC(O)CO)c1c(I)c(C(=O)NCC(O)CO)c(I)c(C(=O)NCC(O)CO)c1I (stereo not drawn) | 62% (active)
35 | COc1ccc(NC(=O)C2=C(C)NC(=O)NC2c2ccccc2[N+](=O)[O-])cc1 (stereo not drawn) | -2.26%
36 | COCC(=O)Nc1c(I)c(C(=O)NCC(O)CO)c(I)c(C(=O)N(C)CC(O)CO)c1I (stereo not drawn) | -1.59%
37 | CC(C)Oc1cc(F)ccc1-c1cc(C(=O)Nc2cccc(Cl)c2)[nH]n1 | -9.5%
38 | COC(=O)Nc1nc2ccc(Sc3ccccc3)cc2[nH]1 | 57% (active)
39 | COc1ccc(-c2nc3cnccn3c2NC(C)(C)CC(C)(C)C)cc1O | -5.81%
40 | CCOC(=O)c1ccc(N/C(=N/S(=O)(=O)c2ccccc2)c2ccccc2)cc1 | -4.64%
41 | O=S(=O)(Nc1cccc(-n2cnnn2)c1)c1cnc(Cl)c(Cl)c1 | -0.268%
42 | CCc1nc2ccc(C(=O)Nc3cc(-c4ccccc4)ccc3OC)cn2c1N(CC)CC(=O)N(C)C | -11.6%

Row | SMILES | inhibition
43 | Cc1ccc(C)c(S(=O)(=O)Nc2cccc(-n3cnnn3)c2)c1 | 69.3% (active)
44 | CCOc1ccc(CCN2C(=S)N([C@@H](CC(C)C)CN3CCC[C@@H]3CN3C(=S)NC[C@@H]3Cc3ccc(O)cc3)C[C@@H]2Cc2ccc(O)cc2)cc1 | 1.22%
45 | CC(C)(C)n1nc(Cc2cccc3ccccc23)c(C#N)c1N | 13.5%
46 | O=C(COc1ccccc1Cl)Nc1ccccc1C(=O)NC1CC1 | -13.2%
47 | CCCCC[C@@H]1C=C(C(=O)OCC)[C@H](c2ccccc2)N1S(=O)(=O)c1ccc(C)cc1 | 3.46%
48 | COC(=O)c1ccc(NCc2cc(O)ccc2O)cc1 | 101% (active)
49 | O=C(NCCOc1ccccc1)N1[C@H]2CC[C@@H]1C=C(c1ccc(F)cc1OCc1ccccc1)C2 | -2.23%
50 | O=C(NCCN1CCOCC1)c1ccccc1N1C(=O)[C@@H]2Cc3c([nH]c4ccccc34)C(c3cccc(Cl)c3)N2C1=O (stereo partly drawn) | 2.4%
51 | O=C1[C@H]2[C@@H](c3ccc(C(F)(F)F)cc3)N[C@]3(CCCN(Cc4ccc(Br)cc4)C3=O)[C@H]2C(=O)N1Cc1ccccc1 | 1.02%
52 | CC(C)n1cnc2c(NCc3ccccc3)cc(OCC3CCN(C)CC3)cc21 | 78.2% (active)
53 | COc1ccccc1C(C)NC(=O)Cc1ccsc1 (stereo not drawn) | 98.8% (active)
54 | CNc1cncc(-c2ccc(NS(C)(=O)=O)cc2)n1 | 21.1%
55 | COc1ccc(-c2cc(-c3ccc(N)cc3)nc(N)c2C#N)cc1OC | -0.12%
56 | COc1cccc(CNc2nc(NCc3ccccc3OC)nc3ccsc23)c1 | -2.52%
57 | CCC(CO)Oc1cc(NC(=O)c2cccc3ccccc23)c2ncn(C(C)C)c2c1 (stereo not drawn) | 1.25%
58 | CC1(Oc2ccccc2-c2ccno2)CCN(Cc2ccc(-c3ccccc3)o2)C1 (stereo not drawn) | 4.47%
59 | CC(C)=CCc1ccc(O)c(=O)cc1C(C)C | 114% (active)
60 | COc1ccc(-c2ccc(Nc3ccc(S(=O)(=O)N4CCCC4)cc3)nn2)cc1OC | -7.98%
61 | COc1ccc(C(CNC(=O)COc2ccccc2OC)N2CCCCC2)cc1 (stereo not drawn) | -2.23%
62 | Cc1ccccc1Cn1c(C)c(C(=O)NCc2cccc(C(F)(F)F)c2)sc1=O | -7.14%
63 | Cc1cc2cc3n(c2nn1)N=C(Cl)CC3 | 29.1%

Row | SMILES | inhibition
64 | NC(c1csc(NC(=O)Nc2ccccc2Oc2ccccc2)n1)c1ccccc1Cl (stereo not drawn) | -9.54%
65 | COc1ccc(-c2cc(NC(C)=O)c3ncc(-c4cc(OC)c(OC)c(OC)c4)n3c2)cn1 | -2.19%
66 | COc1ccc(-c2ccc(C(=O)NC(C)C)c3occc23)c(C)c1 | -26.1%
67 | O=C(NCc1cccnc1)c1ccccc1NC(=O)c1c(F)cccc1F | -6.43%
68 | Cc1cc(=O)oc2c3c(cc(OCC(=O)NCC(O)c4ccccc4)c12)OC(C)(C)CC3 (stereo not drawn) | -17%
69 | Cc1nc2c(OCc3ccc(Cl)cc3Cl)cccn2c1N(C)CC1CC1 | -14%
70 | COc1cc(Cn2c3ccc(NC(=O)CC(C)c4ccccc4)cc3c(=O)n2C)ccc1F (stereo not drawn) | -4.26%
71 | O=C(c1ccc(CS(=O)Cc2ccccc2Cl)o1)N1CCN(c2ccccc2)CC1 (stereo not drawn) | 2.07%
72 | O=C(c1ccco1)N1CCN(CCOc2ccccc2)CC1 | 3.05%
73 | CC(Oc1cccc(NC(=O)c2cccs2)c1)C(=O)c1ccccc1 (stereo not drawn) | 12.5%
74 | C[C@@H]1CN([C@@H](C)CO)S(=O)(=O)c2ccc(C#Cc3cccc(F)c3)cc2O[C@H]1CN(C)S(=O)(=O)c1cn(C)cn1 | -26.5%
75 | COc1ccc(CN(C)C(=O)Cc2ccsc2)c(OC)c1OC | -9.61%
76 | COC(=O)c1cc(S(=O)(=O)N2CCN(c3cc(C)ccc3C)CC2)c[nH]1 | 51.4% (active)
77 | CN(C)CCNC(=O)c1ccc(-c2cn3c(-c4ccc(Oc5ccccc5)cc4)cnc3cn2)cc1 | 1.97%
78 | O=c1[nH]c2ccccc2n1C1CCN(CCOc2ccccc2)CC1 | -4.07%
79 | CCCCC(=O)N(C)c1c(CC)nc2c(OCc3ccc(Cl)cc3Cl)cccn12 | 1.33%
80 | COc1cccc(OCCOc2cccc(/C=N/n3cnnc3)c2)c1 | 11.7%
81 | COc1ccc(C2CC(c3ccccc3)=NN2C(=O)c2ccc(Cl)c([N+](=O)[O-])c2)cc1 (stereo not drawn) | 89.1% (active)
82 | COc1cc(OC)cc(C(=O)N[C@H](C(=O)Nc2nc3ccccc3[nH]2)C(C)C)c1 | 116% (active)
83 | CCOC(=O)[C@H]1Nc2ccc(Cl)cc2[C@@H]2[C@H]1C1CC(c3ccccc31)N2C(=O)OCc1ccccc1 (stereo partly drawn) | 2.38%
